Results on 24 molecules are retold here after ChEMBL document CHEMBL4296182, “CO-ADD screening of NIH NCI Diversity Set V”.

For part of these data: Potency and affinity values are given separately.

For one experiment, the system named is Staphylococcus aureus. Description: Antibacterial activity against Staphylococcus aureus MRSA ATCC 43300 (CO-ADD:GP_020); MIC in CAMBH media using NBS plates, by Resazurin F(560/590). The following applies: Concentration 20 uM, ASSAY_TEST Inhibition of Bacterial Growth, detection method Resazurin, Fluorescence (ex560/em590), MEDIA CAMHB, plate type 384well, CORNING #3640, time 18 hr. The experiment is classed as functional. For orientation: The colour change of resazurin is a common sign of viable cells or microbes.

The subject of the next experiment is Acinetobacter baumannii. Description: Antibacterial activity against Acinetobacter baumannii ATCC 19606 (CO-ADD:GN_034); MIC in CAMBH media using NBS plates, by Resazurin F(560/590). The experiment is classed as functional. The following applies: Concentration 20 uM, ASSAY_TEST Inhibition of Bacterial Growth, detection method Resazurin, Fluorescence (ex560/em590), MEDIA CAMHB, plate type 384well, CORNING #3640, time 18 hr.

For a further experiment, the system named is Escherichia coli. Nature of the experiment: Antibacterial activity against Escherichia coli ATCC 25922 (CO-ADD:GN_001); MIC in CAMBH media using NBS plates, by Resazurin F(560/590). It counts as functional. The following applies: Concentration 20 uM, ASSAY_TEST Inhibition of Bacterial Growth, detection method Resazurin, Fluorescence (ex560/em590), MEDIA CAMHB, plate type 384well, CORNING #3640, time 18 hr.

The subject of the next experiment is Klebsiella pneumoniae. The conditions noted are these: Concentration 20 uM; ASSAY_TEST Inhibition of Bacterial Growth; detection method Absorption (OD600); MEDIA CAMHB; plate type 384well; NBS; CORNING #3640; time 18 hr.
The next experiment deals with Candida albicans. The following applies: 20 µM.
Another experiment has as its system Cryptococcus neoformans. The following applies: Concentration 20 uM; ASSAY_TEST Inhibition of Fungal Growth; detection method Resazurin; Absorption (OD600-OD570); plate type 384well; NBS; CORNING #3640.

Regarding `Cc1ccc(/N=N/c2c(N)nn(-c3ccccc3)c2N)cc1`, the Inhibition in the experiment with Staphylococcus aureus is 4.28%; with Acinetobacter baumannii it was -1.05%; with Escherichia coli, 11.08%; in the experiment with Klebsiella pneumoniae, 11.62%; with Candida albicans, 9.14%; with Cryptococcus neoformans, -17.06%.
Regarding `CSc1nc(Cl)c(Br)c(Nc2cnc(O)nc2O)n1`, the Inhibition in the experiment with Staphylococcus aureus was 5.42%; in the experiment on Acinetobacter baumannii, 6.52%; in the experiment with Escherichia coli it was -1.71%; with Klebsiella pneumoniae, 4.64%; with Candida albicans it was -2.17%; in the experiment with Cryptococcus neoformans, 0.33%.
Regarding `CCOC(=O)CCC1(C(=O)OC)C(=O)CCCCC/C=C/1C(=O)OC` (centres undefined), the Inhibition in the experiment with Staphylococcus aureus is 9.69%; with Acinetobacter baumannii, 9.62%; in the experiment on Escherichia coli, -17.88%; in the experiment with Klebsiella pneumoniae, 8.19%; in the experiment on Candida albicans, 7.46%; in the experiment on Cryptococcus neoformans it was 18.91%.
For the molecule `COc1c(NC(C)=O)c2ccccc2c2ccccc12`, the Inhibition in the experiment on Staphylococcus aureus is 12.56%; in the experiment with Acinetobacter baumannii, 4.74%; with Escherichia coli, 1.88%; in the experiment on Klebsiella pneumoniae, 16.73%; in the experiment with Candida albicans it was 5.3%; in the experiment with Cryptococcus neoformans, -2.59%.
On to `N#CC1=C2CCCCC2(O)NC1=O` (centres undefined), for which the Inhibition in the experiment with Staphylococcus aureus was 6.52%; in the experiment with Acinetobacter baumannii, -3.34%; in the experiment on Escherichia coli, 7.41%; in the experiment with Klebsiella pneumoniae it was 2.61%; in the experiment on Candida albicans it was -0.03%; with Cryptococcus neoformans it was -5.83%.
For `Clc1ccc(-c2[nH]nc3c2Cc2ccccc2-3)cc1Cl`, the Inhibition was -2.87% with Staphylococcus aureus; 13.22% in the experiment with Acinetobacter baumannii; -5.11% in the experiment with Escherichia coli; 8.31% in the experiment with Klebsiella pneumoniae; 5.84% in the experiment on Candida albicans; 2.71% in the experiment with Cryptococcus neoformans.
Regarding `CC1(C)N=C(N)N=C(N)N1c1ccc(OCCCOc2ccccc2)c(Cl)c1.CCS(=O)(=O)O`, the Inhibition with Staphylococcus aureus is 10.6%; in the experiment with Acinetobacter baumannii, -13.57%; in the experiment on Escherichia coli it was 15.29%; with Klebsiella pneumoniae, 12.4%; with Candida albicans it was -0.44%; in the experiment on Cryptococcus neoformans, -3.49%.
Consider `O=[N+]([O-])c1cccc(/C=C/c2ccccn2)c1`, for which the Inhibition with Staphylococcus aureus was 0.18%; in the experiment with Acinetobacter baumannii, -2.22%; with Escherichia coli, 10.58%; with Klebsiella pneumoniae, 8.63%; in the experiment with Candida albicans, 0.08%; with Cryptococcus neoformans it was -13.12%.
Consider `COC(=O)CC1OCC=C2CN3CCC45C6=CC(=O)C(=O)C([N+](=O)[O-])=C6NC4C1C2CC35` (centres undefined), for which the Inhibition in the experiment with Staphylococcus aureus was 12.88%; in the experiment with Acinetobacter baumannii it was -13.17%; in the experiment on Escherichia coli, 11.73%; with Klebsiella pneumoniae, 18.83%; in the experiment on Candida albicans, -2.29%; with Cryptococcus neoformans, -2.47%.
`Clc1ccc(-c2nc(-c3cc4cc(Cl)ccc4o3)cs2)cc1`: the Inhibition in the experiment on Staphylococcus aureus is -3.66%; in the experiment on Acinetobacter baumannii, 8.53%; in the experiment on Escherichia coli, 11.7%; with Klebsiella pneumoniae, 9.81%; in the experiment with Candida albicans, 1.45%; in the experiment with Cryptococcus neoformans, -4.29%.
Turning to `CCC/C(C)=C/c1ccc(CC)cn1`, the Inhibition in the experiment on Staphylococcus aureus was 1.51%; with Acinetobacter baumannii, -4.3%; in the experiment with Escherichia coli, -16.08%; with Klebsiella pneumoniae, 8.87%; with Candida albicans, 3.23%; with Cryptococcus neoformans, 27.41%.
As for `CN(C)c1nc(Cl)nc2c1nc(Cl)n2C1CCCCO1` (centres undefined), the Inhibition was 8.01% with Staphylococcus aureus; -7.69% with Acinetobacter baumannii; 0.28% in the experiment on Escherichia coli; 5.28% with Klebsiella pneumoniae; 1.95% in the experiment with Candida albicans; -3.53% in the experiment with Cryptococcus neoformans.
Take `CC(=O)O.COc1ccc2nccc(/C=C/c3ccnc4ccc(OC)cc34)c2c1`: the Inhibition with Staphylococcus aureus was 1.03%; with Acinetobacter baumannii it was -11.4%; in the experiment with Escherichia coli, 10.64%; in the experiment with Klebsiella pneumoniae, 6.2%; in the experiment with Candida albicans, 5.73%; in the experiment on Cryptococcus neoformans, -5.13%.
For the molecule `COc1ccccc1N=NNc1ccccc1OC`, the Inhibition in the experiment with Staphylococcus aureus was 15.47%; in the experiment on Acinetobacter baumannii, -0.02%; with Escherichia coli it was 3.88%; with Klebsiella pneumoniae, 9.87%; in the experiment on Candida albicans, 2.77%; in the experiment with Cryptococcus neoformans, -8.49%.
For `NC(=O)CCC(C(=O)O)N1C(=O)c2ccc(O)cc2C1=O` (centres undefined), the Inhibition in the experiment on Staphylococcus aureus was 8.42%; with Acinetobacter baumannii it was 13.26%; in the experiment with Escherichia coli it was -2.7%; in the experiment with Klebsiella pneumoniae, 12.88%; in the experiment on Candida albicans, 4.99%; in the experiment on Cryptococcus neoformans, -2.28%.
For `O=C(NC1CCCCC1)c1cc2ccccc2cc1O`, the Inhibition in the experiment with Staphylococcus aureus is 11.46%; in the experiment with Acinetobacter baumannii, 7.31%; in the experiment on Escherichia coli it was 4.75%; with Klebsiella pneumoniae, 14.67%; in the experiment on Candida albicans, 0.86%; in the experiment on Cryptococcus neoformans it was -3.07%.
As to `CCOC(=O)c1c(C)c(C(=O)OCC)n(C)c1C`, the Inhibition in the experiment with Staphylococcus aureus was 8.23%; with Acinetobacter baumannii, 6.43%; in the experiment with Escherichia coli, -8.3%; in the experiment on Klebsiella pneumoniae, 6.99%; in the experiment on Candida albicans, 4.68%; with Cryptococcus neoformans it was 10.56%.
On to `O=C(Nc1ccccc1-c1ccccc1)C(=O)Nc1ccccc1-c1ccccc1`, for which the Inhibition was 3.9% with Staphylococcus aureus; -8.51% in the experiment with Acinetobacter baumannii; -14.91% in the experiment on Escherichia coli; 2.5% with Klebsiella pneumoniae; 2.13% in the experiment with Candida albicans; 4.35% in the experiment on Cryptococcus neoformans.
Consider `CCCCCC(=O)N1CCCC1`, for which the Inhibition in the experiment on Staphylococcus aureus was 12.42%; with Acinetobacter baumannii, -13.64%; with Escherichia coli it was 4.47%; with Klebsiella pneumoniae, 10.8%; in the experiment on Candida albicans, 0.29%; with Cryptococcus neoformans it was -1.54%.
With `Nc1ccc(C(=O)Nc2ccc(Nc3ccncc3)cc2)cc1`, the Inhibition in the experiment with Staphylococcus aureus is -3.72%; with Acinetobacter baumannii, 6.97%; with Escherichia coli, -13.54%; in the experiment on Klebsiella pneumoniae, 10.04%; in the experiment with Candida albicans, 2.67%; with Cryptococcus neoformans, -0.31%.
Take `COC(=O)CC1(C(=O)OC)Nc2cc(Cl)c(Cl)cc2S(=O)(=O)N1O` (centres undefined): the Inhibition in the experiment with Staphylococcus aureus came out at 8.27%; with Acinetobacter baumannii, 11.98%; in the experiment with Escherichia coli it was 7.08%; in the experiment on Klebsiella pneumoniae, 10.44%; in the experiment with Candida albicans, 3.58%; in the experiment with Cryptococcus neoformans, 3.59%.
With `Cc1ccc(S(=O)(=O)NNC(=O)C23CCC(CC2)C3)cc1`, the Inhibition is -6.52% in the experiment with Staphylococcus aureus; 6.35% in the experiment on Acinetobacter baumannii; 7.26% with Escherichia coli; 14.92% in the experiment on Klebsiella pneumoniae; 4.46% in the experiment on Candida albicans; -6.05% in the experiment on Cryptococcus neoformans.
With `CSc1nc(N)c(C(=O)Nc2ccc([N+](=O)[O-])cc2)s1`, the Inhibition in the experiment with Staphylococcus aureus is 3.88%; in the experiment with Acinetobacter baumannii it was 5.85%; with Escherichia coli, 8.19%; in the experiment with Klebsiella pneumoniae it was 8.8%; with Candida albicans, 7.49%; in the experiment on Cryptococcus neoformans, -10.16%.
As for `O=C(Nc1ccc(Nc2ccncc2)cc1)c1ccc([N+](=O)[O-])cc1`, the Inhibition is -5.06% with Staphylococcus aureus; 12.27% in the experiment on Acinetobacter baumannii; 7.64% in the experiment on Escherichia coli; 10.28% in the experiment on Klebsiella pneumoniae; 3.08% in the experiment on Candida albicans; -7.15% in the experiment with Cryptococcus neoformans.

Usually Inhibition stands for the relative decrease from the control value, in per cent.
